The values that follow come from paper PMC7819943, “Rice protein-binding microarrays: a tool to detect cis-acting elements near promoter regions in rice”.

Over roughly 39,000 sequences, “fluorescence intensity (a.u.)” has its median near 4,300; the highest 2% begin near 39,000. This is one part of a sample in which the highest values are shown more often than they occur.

This assay addresses T1, OsSMF1 (Oryza sativa, UniProt Q6ZLB0 1-436).
T1 sequence: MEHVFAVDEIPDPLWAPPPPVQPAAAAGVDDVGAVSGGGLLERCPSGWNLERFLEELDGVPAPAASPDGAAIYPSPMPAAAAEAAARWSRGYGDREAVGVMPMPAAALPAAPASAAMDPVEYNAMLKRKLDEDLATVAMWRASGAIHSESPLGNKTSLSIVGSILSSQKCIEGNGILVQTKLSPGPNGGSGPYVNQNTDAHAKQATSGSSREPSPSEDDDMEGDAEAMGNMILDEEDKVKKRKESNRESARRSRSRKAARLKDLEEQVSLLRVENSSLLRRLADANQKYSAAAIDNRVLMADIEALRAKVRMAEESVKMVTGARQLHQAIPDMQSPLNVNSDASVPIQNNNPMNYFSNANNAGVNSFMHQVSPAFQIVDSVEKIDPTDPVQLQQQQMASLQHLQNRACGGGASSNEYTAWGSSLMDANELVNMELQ
Nature of the assay: protein-binding microarray (RPBM); PBS, 2% BSA, 51.3 ng/ul salmon testes DNA, 50 uM zinc acetate, 200 nM TF, 25 C, 1 h; high values mean tight binding. As to conditions: protein: recombinant; tags: N-terminal polyhistidine and DsRed monomer fusion (pET32a); chain copies: 2; label: CyDye5-dUTP incorporated in the synthesized complementary strand; 3' TTTTT single-stranded linker to array surface; dsDNA, one strand shown. In short, it runs like this: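 The binding signal for each feature is its fluorescence intensity in arbitrary units. An Axon 4000B scanner was used to read a custom Agilent array that had been made double-stranded with Cy5-dUTP primer extension, blocked with 2% BSA, incubated at 25 °C for 1 h with 200 nM protein in PBS, 2% BSA, salmon testes DNA and 50 µM zinc acetate, and washed. The protein was an N-terminal polyhistidine–DsRed transcription factor fusion from E. coli BL21-CodonPlus, purified on Ni–NTA.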
As to “TTCTACTATGTCATTCTAGTACTATATAAAACTACTATGCCGGAGTCACCTAGTGCAG”, the binding signal was 3690 fluorescence intensity (a.u.). The same measure for “GAACTACTAAACGGTACGTCTTTTCGTTTAAAAGAATATCCGGAGTCACCTAGTGCAG”: 39400 fluorescence intensity (a.u.); for “GTGTGCTGTGTGTGGTCTGAGATGATGTGTACTGCTGCTACGGAGTCACCTAGTGCAG”: 3950 fluorescence intensity (a.u.). Regarding “AGATCAGCAAGCGAACTGAATTTAATCAAATGTACTAGTACGGAGTCACCTAGTGCAG”, the binding signal was 23000 fluorescence intensity (a.u.).

Turning to “CGAATCTTTTGAGCCTAATTAATCTATCATTAGCACATGTCGGAGTCACCTAGTGCAG”, the binding signal was 3170 fluorescence intensity (a.u.). With “CCCCTACTATTTTCTAGGCTAGGAAGCGTGCGATCTTTTCCGGAGTCACCTAGTGCAG”, the binding signal is 3240 fluorescence intensity (a.u.). As for “TCAAGATCCAACAGCTTGTCTCGTGCTCGTCACAGCTTCTCGGAGTCACCTAGTGCAG”, the figure is 3230 fluorescence intensity (a.u.).

Regarding “AAGGGCAGCTCAGTCATGGCTGCCACGAGGACAGATGTGGCGGAGTCACCTAGTGCAG”, the binding signal is 4760 fluorescence intensity (a.u.). For “CAGGTACTTAACTTTAGTCCCTGTCTTTAGACACTAATTTCGGAGTCACCTAGTGCAG”, the binding signal is 5100 fluorescence intensity (a.u.). As for “TGTTCTAACAATAGCATTTCTTGCATTTAACTATGTTCCTCGGAGTCACCTAGTGCAG”, the figure is 52900 fluorescence intensity (a.u.); as for “AATACTGAATACTAGTGCAACGTCATTGAAAATTTTATCCCGGAGTCACCTAGTGCAG”, 5090 fluorescence intensity (a.u.). As for “AATGTAGGCACCATACCATGACTGTTTTCACACATTGTACCGGAGTCACCTAGTGCAG”, the figure is 3580 fluorescence intensity (a.u.).

For the sequence “TCCACATGCTAATTTGTGGTGTCAGATACCTGAATACTCCCGGAGTCACCTAGTGCAG”, the binding signal is 41400 fluorescence intensity (a.u.).

For “TTTCTCTGAACGACCGGCCACGTTAAACTAAGGCCAAGTCCGGAGTCACCTAGTGCAG”, the binding signal is 65500 fluorescence intensity (a.u.).

As to “GGTAGTCTGAAGCCTGTTGGTTATCCTCCTGGGAGTGTTGCGGAGTCACCTAGTGCAG”, the binding signal is 3220 fluorescence intensity (a.u.). As for “CCCCAGAAAGTCCCCATATTTCTAGGAACTTCCGTTCTAGCGGAGTCACCTAGTGCAG”, the figure is 13900 fluorescence intensity (a.u.). The same measure for “ATATTCATATGACATGACACGTAAATGTCACGTAGGATATCGGAGTCACCTAGTGCAG”: 3700 fluorescence intensity (a.u.); for “TGGATATGCATGCGTACGTACGTAGCTTACCTATAGCTAGCGGAGTCACCTAGTGCAG”: 3500 fluorescence intensity (a.u.); for “GAGCCGCTGATCCGCTGCACGGCGGCGCGGAGCGCGTCGACGGAGTCACCTAGTGCAG”: 39100 fluorescence intensity (a.u.). The same measure for “CCATATCATATTACTCCTACATGTGTACTACATTTATATTCGGAGTCACCTAGTGCAG”: 3720 fluorescence intensity (a.u.); for “CATGGCCACGTCCGCCACCTTGCGGATGCCGGAGGGTAAGCGGAGTCACCTAGTGCAG”: 41400 fluorescence intensity (a.u.); for “TGAGTGAATACACAGTACTATGACGACGATAAGGTTGGGGCGGAGTCACCTAGTGCAG”: 32700 fluorescence intensity (a.u.).

For the sequence “ATCGTCGTCGCCGCCGCCTCCCATGTCGTTGCTGTCGCCGCGGAGTCACCTAGTGCAG”, the binding signal was 3240 fluorescence intensity (a.u.). As for “ACTAAACAGATTTTCTTTAAAGTTTATGCAGAAAAGTTTCCGGAGTCACCTAGTGCAG”, the binding signal was 5060 fluorescence intensity (a.u.). Regarding “CGCTCGACTTCTCTTCTCTCATACACGTGTCATTAAATTTCGGAGTCACCTAGTGCAG”, the binding signal was 8480 fluorescence intensity (a.u.). As for “ATATAAGATGTAACTATTACGATGTTTCATGATACAAGTACGGAGTCACCTAGTGCAG”, the figure is 15000 fluorescence intensity (a.u.); as for “ACAAGAGCCAGCGCGGCGTGTGTGCGCGATTTCTCTCTTCCGGAGTCACCTAGTGCAG”, 3210 fluorescence intensity (a.u.); as for “GCTTGCTCGCCGGCGGTGTGGGAATGATGACTCCCAGCCCCGGAGTCACCTAGTGCAG”, 4050 fluorescence intensity (a.u.). As for “ATTCACAGGCCTTTCTTAATTAAAACGGTAGATGGAGCAACGGAGTCACCTAGTGCAG”, the figure is 28400 fluorescence intensity (a.u.); as for “GGGCCTCCCCTCCTCCCTTCGCTGGCGAGAGGACGGAGACCGGAGTCACCTAGTGCAG”, 3400 fluorescence intensity (a.u.); as for “TGTTTCTTTTCTTCAGACTAGTCACCTACGGTTTACTATTCGGAGTCACCTAGTGCAG”, 3720 fluorescence intensity (a.u.). The same measure for “AACCCCAGAAACCAGAGGCGGGCTGGTTGATCCATTCTTTCGGAGTCACCTAGTGCAG”: 45000 fluorescence intensity (a.u.); for “TTTCTTTGGTTCAGCTGAACCATTATTTGTTGTTTTACTTCGGAGTCACCTAGTGCAG”: 40700 fluorescence intensity (a.u.); for “CCAAAATGAGTTGAAATGAATTTTGTATGCATTTTATAAACGGAGTCACCTAGTGCAG”: 6000 fluorescence intensity (a.u.). For the sequence “CAATCTGTCATCTCTTTACCAGTCTCATTGACATGTGGGCCGGAGTCACCTAGTGCAG”, the binding signal was 3270 fluorescence intensity (a.u.).

As for “TGTTAGAAAGTCTTATAATATAAAACGGAGGAAATATTTACGGAGTCACCTAGTGCAG”, the binding signal was 6480 fluorescence intensity (a.u.). As for “CAGTGCCGACTGCCGAGGCAGAGAGGCAGACAAAGTGACACGGAGTCACCTAGTGCAG”, the binding signal is 54900 fluorescence intensity (a.u.). As for “TGGTACATGGTGTGCCCTACCGAGCTTAGTCAACCACTTTCGGAGTCACCTAGTGCAG”, the figure is 3230 fluorescence intensity (a.u.); as for “GTTTTGGCTGACGTGGCGCCTACGTGGTTTGTTTGACCTACGGAGTCACCTAGTGCAG”, 37300 fluorescence intensity (a.u.); as for “TTTGACTCCGATTTTATCCGACGTGGCAGCTGACTCAGCGCGGAGTCACCTAGTGCAG”, 25300 fluorescence intensity (a.u.). As for “ATGTTGACTCGTTTGCCTGTGTTCCTCTTGCTGCTATTCACGGAGTCACCTAGTGCAG”, the figure is 3230 fluorescence intensity (a.u.); as for “AAGATCTGTATGCCTCATGAGGGTTGGTGTGTAATACTCCCGGAGTCACCTAGTGCAG”, 3890 fluorescence intensity (a.u.).
